Results published in PubChem BioAssay AID686971 (National Center for Advancing Translational Sciences (NCATS), 2013).
Among all 360,000 compounds or so, about 7,500 (2.1%) were called active. Roughly 8% stayed inconclusive and do not appear here. The list comes from a sample in which actives are over-represented; it also holds similar structures and randomly drawn compounds. Values without a mark were called inactive. Calls follow the shape of the dose curve; as a rule, active = well fitted cell-killing curve with a large enough effect; inconclusive = small, poorly fitted or top-dose-only effect, or effect the other way, or another doubt; inactive = no such curve, though single readings can be large or run the other way.

Test: qHTS for induction of synthetic lethality in tumor cells producing 2HG: qHTS for the HT-1080-IDH1KD cell line
Details: HT-1080 IDH1 knockdown viability, ATP luminescence, 48 h; series mostly up to 46.1 µM; activity, negative = toxicity: at the top concentration
Text: Unbiased genomic sequencing for 22 glioma genomes found recurrent mutation of IDH1 on chromosome 2q33, a gene encoding the cytosolic isoform of IIDH1 associated with the tri-carboxylic acid cycle (TCA) that catalyzes the oxidative decarboxylation of isocitrate, yielding alpha-ketoglutarate and CO2 via NADP+ to NADPH conversion. Subsequent studies confirmed the recurrent IDH mutations in up to 70% of secondary gliomas and in 10% of AML cases. In addition, the somatic mutation of cancer-associated IDH1 is a point mutation resulting in various amino-acid substituents at Arginine132 (IDH1 R132), a key residue found in the enzyme's active site that when mutated, results in the loss-of-function in metabolizing isocitrate but confers a gain-of-function to produce the oncometabolite 2-hydroxyglutarate (2HG). This in effect defines IDH1 as an oncogene and provides an extraordinary opportunity to discover chemical probes against mutant IDH1 that may translate into much needed new therapies for glioma and AML patients.
This assay aims to perform a synthetic-lethal screen for chemical probes specific for 2HG-producing tumor cells using matched paired cell lines (1) HT-1080-NT fibrosarcoma cell line that overproduces 2HG and (2) HT-1080-IDH1KD cell line which has IDH1 expression knocked-down. Desirable compounds are toxic to the NT fibrosarcoma cell line but not to the IDH1KD cell line. The data in this AID corresponds to the results of the qHTS against the HT-1080 IDH1KD cell line.
[1] Dang L, Jin S, Su SM. IDH mutations in glioma and acute myeloid leukemia. Trends of Mol Med. 2010; 16(9): 387-97.
[2] Dang L et al. Cancer-associated IDH1 mutations produce 2-hydroxyglutarate. Nature. 2010; 465(7300):966.
Molecular Libraries Probe Production Centers Network [MLPCN]
NIH Chemical Genomics Center [NCGC]
Assay Submitter (PI): Lenny Dang Ph.D., Agios Pharmaceuticals
Suspensions of trypsinized HT-1080-IDH1KD cells were dispensed into white, tissue culture-treated, solid 1536-well plates at 5uL/well (750 cells/well final concentration) in RPMI medium supplemented with 5% FBS. Plates were incubated at 37 degrees C for 2 hours, after which 23 nL of compounds or DMSO were delivered to each well using a pin tool. Plates were then incubated at 37 degrees C for an additional 48 hours. CellTiter-Glo viability reagent (Promega) was dispensed into wells (2.5uL/well) and incubated at room temperature for 10 minutes. The plates were measured on a PerkinElmer ViewLux plate reader for luminescent signal (clear filter, 1 sec exp.). DMSO-treated control wells and media-only (no cells) control wells were used to normalize %Activity of identified toxic compounds; DMSO-treated wells corresponded to 0%Activity (100% viability), while media-only controls were used to normalize 100%Activity (0% viability). To minimize variability between cell lines, both HT-1080-NT and HT-1080-IDH1KD lines were dispensed and treated with identical compound series in single batches.
Concentration-response curves were fitted to the signals arising from the resulting luminescence. The concentration-effect curves were then classified based on curve quality (r2), response magnitude and degree of measured activity, and compounds were subsequently categorized based on their curve class.
Potency is read from the fitted curve at half-maximal effect.

SMILES | activity, negative = toxicity | Potency
CC(=O)C1(O)CCC2C3CCC4=C(Cl)C(=O)CCC4(C)C3CCC21C (stereo not given) | -28.9% (inactive) | 
COP(=O)(NS(=O)(=O)c1ccccc1)OC | 9.88% (inactive) | 
COc1ccc2c(c1)NP(=S)(c1ccccc1)N2 (stereo not given) | 17.6% (inactive) | 
CN(C)CC1Oc2ccccc2OC1(O)c1ccccc1 (stereo not given) |  | 4.61 µM (active)
O=C(NC1CCCCC1)N1Cc2cc(N3CCCCC3)ccc2-n2nncc2C1 | 13.2% (inactive) | 
C[C@]12CCCCC1=CC(=O)C1C2CC[C@@]2(C)C1C[C@@H](F)[C@@H]2O (stereo not given in full) | -0.58% (inactive) | 
O=c1c2ccccc2[nH]c(=S)n1-c1cccc(Cl)c1 | -12.2% (inactive) | 
CC(C)n1c(=O)c(C=Nc2ccc(Br)cc2)c(O)n(Cc2ccco2)c1=O | -19.8% (inactive) | 
CCOC(=O)C1(c2ccccc2)CCN(CC(O)c2ccc(NC(C)=O)cc2)CC1 (stereo not given) | -4.56% (inactive) | 
CNC(=O)O/N=C(\N)Cc1csc2ccccc12 | -5.52% (inactive) | 
CCOC(=O)CC(SP1(=S)OCC2(CCCCO2)C(C2CCCCO2)O1)C(=O)OCC (stereo not given) | 6.11% (inactive) | 
CC(=O)Nc1ccccc1C(=O)OCC(=O)c1cccc2ccccc12 | 4.55% (inactive) | 
CC1=CC(=Cc2sc3ccccc3[n+]2C)C=C(C)O1 |  | 10.3 µM (active)
COC(=O)C1=C(c2ccccc2)C[C@@H]2CC[C@H]1N2C(=O)NCc1ccco1 | 10.2% (inactive) | 
O=C1C2CCN(CC2)C1(CO)CO | 9.29% (inactive) | 
CC(CC(C#N)(c1ccccc1)c1ccccc1)N1CCCCC1 (stereo not given) | 7.07% (inactive) | 
CSc1ccc(C(=O)C2CCCN(Cc3ccn[nH]3)C2)cc1 (stereo not given) | 13.8% (inactive) | 
Cc1cccc(NC(=O)OC2CN3CCC2CC3)c1 (stereo not given) | 5.13% (inactive) | 
COc1cccc(C(c2nnnn2-c2ccc3c(c2)OCCO3)N2CCC3(CC2)C(=O)NCN3c2ccccc2)c1OC (stereo not given) |  | 16.4 µM (active)
CC(=O)Cc1ccc(OC(C)C)cc1 | 22.5% (inactive) | 
CN1CCc2cc3c(cc2[C@H]1[C@@H]1OC(=O)c2c1ccc1c2OCO1)OCO3 | 3.58% (inactive) | 
C[C@H]1CN([C@@H](C)CO)C(=O)CCCn2nncc2CO[C@H]1CN(C)C(=O)Oc1ccccc1 | -2.35% (inactive) | 
CCNS(=O)(=O)c1ccc(NC(=O)Nc2cccc(C(F)(F)F)c2)cc1 |  | 11.2 µM (active)
O=c1c2ccccc2nc(/C=C/c2ccco2)n1-c1ccccc1O | -27.3% (inactive) | 
CCN1C(=O)NC(=O)C2(CCCC2)C1=O | 0.17% (inactive) | 
O=C1NC(=O)C(CCOc2ccccc2)(CCc2ccccc2)C(=O)N1 | 3.48% (inactive) | 
COC1=CC=C2[C@H]3Cc4ccc(OC)c5c4[C@@]2(CCN3C)C1O5 (stereo not given in full) | -7.32% (inactive) | 
CNC(=O)O/N=C(\N)Cc1csc2ccc(Cl)cc12 |  | 20.6 µM (active)

SMILES | activity, negative = toxicity | Potency
O=C(NC(=S)N1C[C@H]2C[C@H](C1)c1cccc(=O)n1C2)c1ccc(F)cc1 | 3.21% (inactive) | 
C[C@]12CCC3C(CC[C@H]4C[C@@H](O)CC[C@]34C)C1CC[C@@H]2O (stereo not given in full) | -4.31% (inactive) | 
COc1ccc(C(=O)CC2C(=O)N(C)C(=O)N(C)C2=O)cc1 | -2.16% (inactive) | 
CC(=NCc1ccc2c(c1)OCO2)c1c(O)[nH]c(=O)[nH]c1=O |  | 20.6 µM (active)
CCOC(=O)[C@]12Cc3ccccc3[C@H]1N(C1CCCCC1)C(=O)c1cc(OC)ccc12 |  | 3.26 µM (active)
Cc1nc2ccccc2c(=O)n1-c1ccc(Cl)cc1Cl | -2.58% (inactive) | 
CC1([N+](=O)[O-])COP(=O)(Nc2ccc(F)cc2)OC1 (stereo not given) | 2.49% (inactive) | 
O=c1c2ccccc2nc(/C=C/c2ccc(F)cc2)n1-c1ccccc1O |  | 20.6 µM (active)
COC(=O)N1C(c2ccccc2)C1c1ccccc1 (stereo not given) | 22.5% (inactive) | 
CCN1C(=O)C(=Cc2c(C)n(CC(=O)NCC3CCCO3)c3ccccc23)C(=O)N(CC)C1=S (stereo not given) | -8.26% (inactive) | 
CCN(CC)CCOC(=O)c1cc2cc(COC)ccc2o1 | 4.54% (inactive) | 
C[C@H]1CN([C@@H](C)CO)C(=O)CCCn2nncc2CO[C@H]1CN(C)C(=O)Oc1cccc2ccccc12 | 10.6% (inactive) | 
CC1CNCCN1c1ccc(Cl)cc1 (stereo not given) | 1.1% (inactive) | 
CC1CC=CCC12C(=O)NC(=S)NC2=O (stereo not given) | 12.1% (inactive) | 
Oc1cc2c(cc1O)CN(C(=S)NCCc1ccc(Cl)cc1)CCC2 | 5.49% (inactive) | 
CCCOC(=O)C1C2c3ccccc3C(c3ccccc32)C1C(=O)O (stereo not given) | 16.8% (inactive) | 
CC(=O)Nc1ccc(C(=O)C(Cc2ccccc2)N(C)C)cc1 (stereo not given) | 2.05% (inactive) | 
S=C(NCCc1ccccc1)N1Cc2cc(N3CCOCC3)ccc2-n2nncc2C1 | -18.7% (inactive) | 
COC(=O)C1=C(c2ccc(OCc3ccccc3)cc2)C[C@@H]2CC[C@H]1N2C(=O)NCc1ccc(Cl)cc1 | 2.58% (inactive) | 
COc1ccccc1C1=NCc2nnc(CSC)n2-c2ccc(Cl)cc21 | -20.5% (inactive) | 
Cc1cc2ccccn2c1C(C[N+](=O)[O-])c1c(F)cccc1Cl (stereo not given) |  | 10.3 µM (active)
c1ccc(N2Cc3ccccc3-n3nncc3C2)nc1 | -2.59% (inactive) | 
NC(=O)Nc1cccc(C(F)(F)F)c1 | 0.786% (inactive) | 
O=C1C2(Cl)C3(Cl)C4(Cl)C(Cl)(Cl)C5(Cl)C3(Cl)C1(Cl)C5(Cl)C24Cl (stereo not given) |  | 16.4 µM (active)
CCOc1cccc(=NC2CCCCC2)c2c(C)[nH]c(C)c12 |  | 20.6 µM (active)
Fc1ccc(N2CCN(Cc3ccc4c(c3)OCO4)CC2)cc1 | -4.13% (inactive) | 
CCOC(=O)CNC(=O)N1Cc2cc(N3CCCCC3)ccc2-n2nncc2C1 | 15.5% (inactive) | 
